High-throughput results: PubChem BioAssay, several laboratories
TWEAK-Fn14 inh – TWEAK-Fn14 signaling inhibition; TWEAK-stimulated Fn14 reporter cells, luciferase luminescence, 8 h; inhibition, % at 10 µM; 360,000 compounds, 2% hits; in the data active = inhibition above about 50%
PAX8 inh HTS – lowers PAX8-driven luciferase in RMG-I cells | inhibition, % at 12.6 µM | 360,000 compounds, 1.2% hits | RMG-I TPO-luciferase reporter, SteadyGlo, 24 h;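 active = mean replicate inhibition at least 60% with every replicate also reaching 60%; inconclusive = only one of the two criteria is met; inactive = mean below 60% and not all replicates reaching 60%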;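 note: luciferase light reporting Pax8 driven TPO promoter activity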
EWS-Fli inh – EWS/Fli transcriptional activity inhibition; A673 NR0B1-luciferase reporter, viability-normalised; inhibition, % at 12.6 µM; 350,000 compounds, 0.67% hits; AID 651661;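 active = mean inhibition of at least 50% after viability correction, with every replicate also passing that limit; inconclusive = mean reaches 50% but only one of two replicates passes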;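 note: firefly luciferase signal divided by Alamar Blue viability fluorescence both relative to DMSO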
EBV LMP1 NFkB – inhibitors of Epstein-Barr LMP1-induced NF-kappaB reporter; LMP1-induced NF-kappaB luciferase reporter cells, luminescence; inhibition, % at 12.5 µM; 350,000 compounds, 0.69% hits; AID 504558; in the data active = inhibition above about 41%; inconclusive = no clear call, values can overlap the other calls
TROY signal inh – TROY signaling inhibition | Q293 LMP1-TROYcd NF-kB luciferase reporter, 4 h | inhibition, % at 10 µM | 360,000 compounds, 0.98% hits | AID 1347056;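 active = compounds whose plate-normalised and pattern-corrected inhibition of the luciferase reporter signal at the single screening dose is 50% or more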
LGR2 antag – blocks bursicon-induced cAMP signaling via Drosophila LGR2. 380,000 compounds, 0.35% hits. HEK293 LGR2, CRE-luciferase, bursicon-stimulated, 4 h. inhibition, % at 9.99 µM. AID 720647;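 active = drop in luminescence signal, shown as inhibition above about 50% in the replicate tests, limit read from the data, passing the limit was not always enough; inconclusive = probably only some replicates passing the limit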;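 note: agonist challenge used bursicon conditioned medium at about half maximal strength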
A number is an active result. This is a sample that favours compounds with a hit; in the whole collection about 3.2% have one here.

For COc1ccccc1N=Nc1ccc(O)c2ncccc12 the results were TWEAK-Fn14 inh inactive, PAX8 inh HTS inactive, EWS-Fli inh inactive, EBV LMP1 NFkB inactive, TROY signal inh 65 and LGR2 antag inactive.
Screening O=C(Nc1cccnc1)c1ccc([N+](=O)[O-])s1 returned TWEAK-Fn14 inh inactive, PAX8 inh HTS 67, EWS-Fli inh inactive, EBV LMP1 NFkB inactive, TROY signal inh inactive and LGR2 antag inactive.
`CC(C)N1C(=O)S/C(=C/c2ccc(Sc3nc4ccccc4[nH]3)o2)C1=O` gave TWEAK-Fn14 inh 89, PAX8 inh HTS inactive, EWS-Fli inh inactive, EBV LMP1 NFkB inactive, TROY signal inh 59 and LGR2 antag inactive.
`O=C1C(N2CCOCC2)=C(n2nnc3ccccc32)C(=O)c2ccccc21` gave TWEAK-Fn14 inh inactive, PAX8 inh HTS 83, EBV LMP1 NFkB 65 and TROY signal inh inactive.
Screening O=C(Nc1ccc(F)cc1)N1[C@@H](CO)[C@@H]2c3ccccc3NC[C@@H]21 returned PAX8 inh HTS inactive, EWS-Fli inh inactive and LGR2 antag inactive.
For C[C@@H]1CN([C@H](C)CO)C(=O)c2cc(NC(=O)Nc3ccc(C(F)(F)F)cc3)ccc2O[C@@H](C)CCCCO[C@H]1CN(C)S(C)(=O)=O the results were PAX8 inh HTS 73.0, EWS-Fli inh inactive and LGR2 antag inactive.
For CC(C)(C)c1ccc(OCCNCc2ccccc2)cc1 the results were TWEAK-Fn14 inh inactive, PAX8 inh HTS inactive, EWS-Fli inh inactive, EBV LMP1 NFkB inactive, TROY signal inh inactive and LGR2 antag inactive.
Cc1ccc2c(c1)COc1c3ccc(C(=O)N[C@@H](CO)C(C)C)cc3nn1-2 was read as TWEAK-Fn14 inh inactive, PAX8 inh HTS inactive, EWS-Fli inh inactive, EBV LMP1 NFkB inactive, TROY signal inh inactive and LGR2 antag inactive.
Screening COc1ccc(-c2ccccc2C2Cc3nnccc3CN2)cc1 (configuration not stated) returned PAX8 inh HTS 72, EWS-Fli inh inactive and LGR2 antag inactive.
COc1ccc2c(C)c(Cl)c(=O)oc2c1 was read as TWEAK-Fn14 inh inactive, EBV LMP1 NFkB inactive, TROY signal inh inactive and LGR2 antag inactive.
For N#Cc1c(SCC(=O)O)nc(N2CCCCC2)c2c1CCCC2 the results were TWEAK-Fn14 inh inactive, EBV LMP1 NFkB inactive and TROY signal inh inactive.
Screening COc1ccc(S(=O)(=O)n2nc(OC(=O)c3ccccc3)cc2N)cc1 returned TWEAK-Fn14 inh inactive, PAX8 inh HTS inactive, EBV LMP1 NFkB inactive and TROY signal inh inactive.
For CC(C)C(=O)NC(c1ccc([N+](=O)[O-])cc1)c1c(O)ccc2ccccc12 (configuration not stated) the results were TWEAK-Fn14 inh inactive, EBV LMP1 NFkB inactive and TROY signal inh inactive.
For Cc1ccc(NC(=O)C(=Cc2ccc(C(=O)O)cc2)C(=O)Nc2ccc(C)cc2C)c(C)c1 the results were TWEAK-Fn14 inh 69.9, EBV LMP1 NFkB inactive and TROY signal inh inactive.
`CCc1ccc(CN(C)C(=O)c2cc(COc3cccc4cnccc34)on2)cc1` gave TWEAK-Fn14 inh 57.5, PAX8 inh HTS inactive, EBV LMP1 NFkB inactive, TROY signal inh inactive and LGR2 antag inactive.
For Cc1noc(C)c1S(=O)(=O)Nc1ccc2c(c1)CC(=O)N([C@@H](C)CO)C[C@@H](C)[C@H](CN(C)Cc1ccc(C(F)(F)F)cc1)O2 the results were EWS-Fli inh inactive and LGR2 antag inactive.
For COc1ccccc1-[n+]1c(C)cc(/C=C2\Sc3ccccc3N2C)cc1C the results were TWEAK-Fn14 inh 89, PAX8 inh HTS 67, EWS-Fli inh inactive, EBV LMP1 NFkB 52, TROY signal inh 82 and LGR2 antag inconclusive.
O=C(C[C@@H]1CC[C@@H]2[C@H](COC[C@@H](O)CN2Cc2ccc(Oc3ccccc3)cc2)O1)N1CCOCC1 was read as PAX8 inh HTS inactive, EWS-Fli inh inactive and LGR2 antag inactive.
For COc1ccc(C2=Nn3c(nnc3-c3ccccc3F)SC2)cc1OC1CCOC1 (configuration not stated) the results were TWEAK-Fn14 inh inactive, PAX8 inh HTS inactive, EWS-Fli inh 60, EBV LMP1 NFkB inactive, TROY signal inh inactive and LGR2 antag inactive.
`O=C(O)CCCN1C(=O)/C(=C\c2ccccc2OCc2ccccc2)SC1=S` gave TWEAK-Fn14 inh inactive, PAX8 inh HTS inactive, EWS-Fli inh inactive, EBV LMP1 NFkB inactive, TROY signal inh 56 and LGR2 antag inactive.
C[C@@H]1CN([C@@H](C)CO)C(=O)c2cccc(NS(=O)(=O)c3ccc(F)cc3)c2O[C@@H]1CN(C)Cc1ccc(Oc2ccccc2)cc1 was read as PAX8 inh HTS inactive, EWS-Fli inh inactive and LGR2 antag inactive.
COc1ccc2c3c([nH]c2c1)[C@@H](CO)N(Cc1nccs1)CC31CCN(Cc2nccs2)CC1 was read as EWS-Fli inh inactive and LGR2 antag inactive.
`CCOc1ccc(-c2nnc(-c3ccccc3)o2)cc1` gave TWEAK-Fn14 inh 81, EBV LMP1 NFkB inactive and TROY signal inh inactive.
Screening C[C@@H]1CN([C@@H](C)CO)S(=O)(=O)c2ccc(C#Cc3ccccn3)cc2O[C@@H]1CN(C)Cc1ccccc1 returned EWS-Fli inh inactive and LGR2 antag inactive.
Screening COc1ccc(-c2nc(-c3cccs3)no2)cc1 returned TWEAK-Fn14 inh 86, PAX8 inh HTS inactive, EWS-Fli inh 82, EBV LMP1 NFkB 48, TROY signal inh 58 and LGR2 antag 81.
COc1ccc(CN(C)C[C@@H]2OCCCC[C@@H](C)Oc3ccc(NC(=O)Nc4cccc5ccccc45)cc3C(=O)N([C@H](C)CO)C[C@H]2C)cc1 was read as PAX8 inh HTS inactive and EWS-Fli inh 67.
Screening C[C@H]1CCCCO[C@H](CN(C)C(=O)CCCN(C)C)[C@@H](C)CN([C@@H](C)CO)C(=O)c2cc(NS(=O)(=O)c3cccs3)ccc2O1 returned PAX8 inh HTS inactive and LGR2 antag inactive.
For Cc1ccc(NC(=O)c2nc[nH]c2C(=O)NCCCCNC(=O)c2[nH]cnc2C(=O)Nc2ccc(C)cc2)cc1 the results were TWEAK-Fn14 inh inactive, PAX8 inh HTS 80.3, EWS-Fli inh inactive, EBV LMP1 NFkB inactive, TROY signal inh inactive and LGR2 antag inactive.
For Cc1cnc(CN2CCc3c([nH]c4ccccc34)C2C2CCCCC2)[nH]1 (configuration not stated) the results were TWEAK-Fn14 inh inactive, PAX8 inh HTS inactive, EWS-Fli inh inactive, EBV LMP1 NFkB inactive, TROY signal inh inactive and LGR2 antag inactive.
